hNpr1 antagonist = blocks ANP-stimulated signaling of human Npr1 receptor. actives 1.6% (n = 76,000). P16066. AID 1347048. HEK293 hNpr1 GloSensor cGMP, ANP-stimulated luminescence. Potency, µM (series often up to 46.3 µM), for inactives: top-dose activity change, negative = inhibition, most hits filed as inhibitors; calls by dose curve; note: % is set by controls: 0 for no effect and ±100 for the full control effect; nearly all actives have a fitted effect of over 60% in size
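HEK293 cells stably expressing human Npr1 and cGMP GloSensor pGS-40F, loaded 2 h with 2% GloSensor reagent, given compound 30 min at room temperature. Luminescence read before and 20 min after 0.1 nM hNppA.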
FLuc inh-1 = Photinus pyralis luciferase inhibition. P08659. Potency, µM (highest dose often 115 µM), actives largely listed as inhibitors. actives 2.5% (n = 76,000). purified P. pyralis luciferase, luminescence, biochemical; note: % is set by controls: 0 for no effect and ±100 for the full control effect; nearly all actives have a fitted effect of over 65% in size
Target sequence (P08659 whole entry, looked up): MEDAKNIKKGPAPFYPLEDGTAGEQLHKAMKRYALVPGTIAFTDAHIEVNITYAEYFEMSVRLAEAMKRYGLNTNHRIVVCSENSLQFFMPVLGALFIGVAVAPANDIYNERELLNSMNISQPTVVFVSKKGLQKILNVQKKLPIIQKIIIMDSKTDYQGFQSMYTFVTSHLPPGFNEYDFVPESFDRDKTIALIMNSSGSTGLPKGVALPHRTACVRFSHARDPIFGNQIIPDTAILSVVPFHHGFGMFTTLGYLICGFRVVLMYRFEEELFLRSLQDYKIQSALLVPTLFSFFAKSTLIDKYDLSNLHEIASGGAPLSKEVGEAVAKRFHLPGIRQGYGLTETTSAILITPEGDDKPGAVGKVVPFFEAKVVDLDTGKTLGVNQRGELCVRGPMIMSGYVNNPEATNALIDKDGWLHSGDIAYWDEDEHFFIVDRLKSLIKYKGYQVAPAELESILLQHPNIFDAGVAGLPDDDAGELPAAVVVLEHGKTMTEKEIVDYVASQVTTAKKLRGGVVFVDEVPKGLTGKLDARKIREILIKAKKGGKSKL
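Luminescence read by CCD imaging after purified firefly luciferase (10nM final) was added to substrate buffer holding 10uM D-luciferin and 10uM ATP, pH 7.5, pre-dosed with compound.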
HEK293 tox = cytotoxic compounds in HEK 293 cells; HEK 293 viability, ATP luminescence (CellTiter-Glo), 48-72 h; Potency, µM (series often up to 115 µM), for inactives: top-dose activity change, negative = cytotoxicity, most hits filed as inhibitors; actives 6.6% (n = 94,000); AID 1345083; note: % is set by controls: 0 for no effect and ±100 for the full control effect; nearly all actives have a fitted effect of over 60% in size
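HEK 293 cells at 250 cells/well were exposed to compounds by pintool transfer for 48 or 72 hr at 37 degree Celsius, 5% CO2. Viability was read as ATP-coupled luminescence with CellTiter-Glo after 10 min at room temperature.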
NIH3T3 tox = kills NIH 3T3 cells | Potency, µM (top dose mostly 96.7 µM), without a hit: top-dose activity change, negative = cytotoxicity, usual class: inhibitors | AID 1345082 | actives 4.3% (n = 94,000) | NIH 3T3 viability, CellTiter-Glo ATP luminescence, 48-72 h; note: % is set by controls: 0 for no effect and ±100 for the full control effect; nearly all actives have a fitted effect of over 55% in size
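Cytotoxicity was measured by CellTiter-Glo ATP luminescence after 48 or 72 h compound exposure at 37 °C. Mouse NIH 3T3 fibroblasts were seeded at 400 cells/well and dosed by 23 nL pin transfer.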
FLuc SDR no ATP = firefly luciferase binding stabilization, ATP absent; AID 1963318; actives 7.8% (n = 1,300); Potency, µM (highest dose often 32.7 µM), without a hit: at the top dose activation (signal gain), actives largely listed as activators; Purified FLuc-C-HiBiT, Nano-Glo HiBiT luminescence, no ATP; shares compounds with FLuc inh-1; note: nearly all actives have a fitted effect of over 55% in size
FLuc SDR ATP = firefly luciferase binding stabilization, ATP added. actives 8.7% (n = 1,300). shares compounds with FLuc inh-1. purified FLuc-C-HiBiT + ATP, HiBiT complementation luminescence. AID 1963319. Potency, µM (doses to about 32.7 µM), for inactives: top-dose activation (gain of signal), hits mostly activators;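 note: signal reports ligand binding via conformational change of the enzyme rather than luciferase catalysis; % of control where 0% means no effect; nearly all actives have a fitted effect of over 55% in size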
FLuc inh-2 = inhibitors of firefly luciferase enzymatic activity; shares compounds with FLuc inh-1; purified FLuc-C-HiBiT enzyme, luciferin luminescence; Potency, µM (top dose mostly 32.7 µM), inactives show top-dose activity change, negative = inhibition, hits mostly inhibitors; actives 42% (n = 1,300); AID 1963320; note: % is set by controls: 0 for no effect and ±100 for the full control effect; nearly all actives have a fitted effect of over 70% in size
* marks the source's active call; other numbers are inactive results; i = inactive; ? = inconclusive; . = no result shown; [ ] = remark or other dose. Only some compounds are listed: those with a hit (about 11% of all), similar ones and a draw of the others. Unless noted, calls come from the whole dose curve; as a rule, active = well fitted curve in the direction sought with a large enough effect; inconclusive = small, poorly fitted or top-dose-only effect, or another doubt; inactive = no such curve, though single readings can be large; an effect the other way counts as inactive or inconclusive. Potency is the fitted concentration of half-maximal effect.

SMILES | hNpr1 antagonist | FLuc inh-1 | HEK293 tox | NIH3T3 tox | FLuc SDR no ATP | FLuc SDR ATP | FLuc inh-2
COc1ccc(-c2ccc(C(=O)N3CCN([S+](=O)([O-])c4cccs4)CC3)cc2)nn1 | . | . | ? | -25.1% | . | . | .
COc1ccc(-c2cc(N3CCN(C(=O)Cc4ccc(C)cc4)CC3)n[nH]2)cc1 | -20.7% | i | 2.3% | -4.7% | . | . | .
O=C(O)c1cccc(-c2noc(-c3cccc(Cl)c3)n2)c1 | . | . | . | . | 12.4µM* | 0.0221µM* | 0.007µM*
CC(=O)N1CCC(N2C(=O)C3(CCCC3)C2c2scnc2C)CC1 (centres undefined) | 3.6% | i | i | ? | . | . | .
Cc1cnc(CC2CCN(C(=O)C3COc4ccccc4O3)CC2)n1Cc1ccc(F)cc1 (centres undefined) | -1.7% | i | ? | ? | . | . | .
C=CCCC(=O)N1C[C@@H](C(=O)OCC)[C@@H]2Oc3c(C)cccc3[C@@H]21 | . | . | -15.9% | ? | . | . | .
CN(C)[S+](=O)([O-])c1ccc2c(c1)OCCN(Cc1cccc(F)c1F)C2 | -1.9%[70.6 µM] | i | ? | ? | . | . | .
O=C(c1cccnc1)N1CCC2(CC1)NCCc1c2[nH]c2ccccc12 | 16.5% | i | -5.5% | -14.8% | . | . | .
O=C(NCc1cc(F)ccc1F)C1CCN(C(=O)c2ncn3c2COC(c2ccccc2)C3)CC1 (centres undefined) | -16.0% | 2.24µM* | -10.1% | -7.2% | 9.5% | ? | 3.13µM*
COc1cccc(-n2cc(CN(C)c3ncncn3)cn2)c1 | 1.3% | 12.6µM* | -17.0% | -27.3% | 17.0% | 10.6% | -15.6%
NCc1ccccc1-c1ccsc1 | . | . | 0.4%[172 µM] | i | . | . | .
C[C@H](C(=O)N1CCCC1)C1CC[C@@]2(C)Cc3sc(-c4ccccc4)nc3[C@@H](C)[C@@H]2[C@H]1O (some centres undefined) | ? | 8.91µM* | 44.7µM* | ? | 3.13µM* | 2.21µM* | 1.97µM*
Cc1ccc(-c2cc(C(=O)N3CCC(Cc4nncn4CC4CC4)CC3)c3ccccc3n2)cc1C | ? | 1.58µM* | ? | 20µM* | 12.4µM* | ? | 1.97µM*
O=S(=O)(c1cc(F)cc(F)c1)N1CCC(C2CCNC2)CC1 (centres undefined) | -0.2% | i | -30.6% | ? | . | . | .
CCOCC(=O)N1c2ccccc2CC1c1noc(C(C)C)n1 (centres undefined) | ? | 7.08µM* | ? | ? | 17.4% | 17.2% | ?
O=C(NCc1cccs1)c1cc(-c2ccccc2)c2nncn2n1 | . | . | ? | -25.2% | . | . | .
O=C(Nc1ccccc1F)N1CC(Oc2ccc(-c3nc(-c4ccccc4)no3)cc2)C1 | -17.9% | ? | -10.5% | -0.6% | . | . | .
c1ccc(COc2ccc(CN3CCSCC3)cc2)nc1 | 3.4% | 10µM* | ? | i | 21.1% | 15.1% | ?
Cc1c(Cl)cccc1-n1nnc(-c2nc(-c3ccc4c(c3)OCO4)no2)c1C | . | . | . | . | 18.0% | 15.9% | 11.1µM*
Cc1ccc(NC(=O)N2CCC(CCNC(=O)C3CCC3)CC2)cc1F | -22.5% | 11.2µM* | -12.4% | -23.7% | ? | ? | ?
O=C1Nc2ccccc2CC12CN(Cc1c[nH]c3ccccc13)C2 | . | . | -26.1% | ? | . | . | .
CCc1cccc(NC(=O)Cn2c(-c3ccc(Cl)cc3)nc(C)c(CCO)c2=O)c1 | -16.6% | i | ? | -22.9% | . | . | .
O=C(O)c1cccc(-c2noc(-c3ccc(Cl)cc3)n2)c1 | . | . | . | . | 2.79µM* | 0.005µM* | 0.0022µM*
COc1ccc(-c2nc3c4cnn(-c5ccccc5F)c4ncn3n2)cc1 | . | . | . | . | 15.3% | 12.2% | ?
COc1ccc(NC(=O)N2CCc3c(C(=O)NCCCN4CCCC4=O)cccc32)cc1 | 11.2µM* | 0.501µM* | ? | -28.8% | ? | 0.351µM* | 0.248µM*
SMILES | hNpr1 antagonist | FLuc inh-1 | HEK293 tox | NIH3T3 tox | FLuc SDR no ATP | FLuc SDR ATP | FLuc inh-2
O=C(NC1CCN(c2ccc3nnc(C4CC4)n3n2)C1)c1ccc(C(F)(F)F)cc1 (centres undefined) | . | . | -11.8% | -19.0% | . | . | .
O=C(NCc1cccs1)C1CCc2nnc(-c3cccc(C(F)(F)F)c3)n21 (centres undefined) | . | . | -16.4% | -28.2% | . | . | .
CC(C)c1nc(C2Cc3ccccc3N2C(=O)NC2CCCC2)no1 (centres undefined) | ? | 7.94µM* | ? | ? | 15.7% | 14.9% | ?
CN(C)C(=O)c1ccc(-c2cnc3[nH]cc(CC(=O)N4CCOCC4)c3c2)cc1 | -1.9%[70.6 µM] | i | ? | ? | . | . | .
CC(C)NC(=O)NC1CCCN(c2ccc3nnc(-c4ccccc4)n3n2)C1 (centres undefined) | . | . | -27.7% | ? | . | . | .
CC(=O)N1Cc2ccccc2CC2(CCN(CC3CCOCC3)C2)C1 (centres undefined) | . | . | ? | -11.5% | . | . | .
N#Cc1ccc(CNC(=O)[C@@H]2Cc3nc[nH]c3CN2Cc2ccc(C(F)(F)F)cc2)cc1 | 1.1% | i | -27.3% | -29.8% | . | . | .
O=C1CC2(CCN(CC3CC3)CC2)Oc2cc(Cl)ccc21 | ? | 3.16µM* | ? | -12.4%[138 µM] | 13.9%[49.3 µM] | 18.9%[49.3 µM] | ?
O=C(c1ccncn1)N1CCC(Oc2cnc3c(ccn3-c3cncnc3)c2)CC1 | 4.4%[70.6 µM] | i | ? | -19.3%[138 µM] | . | . | .
CC(C)CN(C)C(=O)c1cc(-c2cnn(C(C)C)c2)nc2cc(F)ccc12 | 1.6% | ? | -28.9% | ? | . | . | .
Cc1ccc(S(=O)(=O)N2CCCC(CCC(=O)O)C2)cc1 (centres undefined) | 1.3% | i | 6.8% | ? | . | . | .
CCOc1ccc(-c2cc(CCCC(=O)NCCc3ccc(SC)cc3)no2)cc1 | . | . | . | . | 15.3% | ? | 3.13µM*
O=C(c1ccc(C(F)(F)F)cc1)N1CCC2(CC1)CN[S+](=O)([O-])c1ccccc1N2 | 9.3% | i | -2.1% | -10.0% | . | . | .
CC1CCc2nc3ncn(Cc4ccc(Cl)cc4)c(=O)c3cc2C1 (centres undefined) | . | . | . | . | 16.2% | 12.7% | -8.5%
O=C(C1CCCN1C(=O)c1cccc(Cl)c1)N1CCC(N2Cc3ccccc3C2=O)CC1 (centres undefined) | . | . | ? | -19.7% | . | . | .
O=C(NCc1ccccc1Cl)C1CCN(C(=O)c2ncn3c2COC(c2ccccc2)C3)CC1 (centres undefined) | -13.8% | 14.1µM* | 13.3% | 0.5% | 12.5% | ? | ?
O=C(COc1ccccc1)N1CC(CO)C2(CCNCC2)C1 (centres undefined) | . | . | -12.4% | -17.9% | . | . | .
COCCNC(=O)[C@@H](C)C1CC[C@@]2(C)Cc3sc(CSc4ccccc4)nc3[C@@H](C)[C@@H]2[C@H]1O (some centres undefined) | 11.2µM* | 7.08µM* | ? | ? | 27.8% | ? | ?
O=C(NC1CCCCC1)[C@@H]1C[C@@H](O)CN1C1CCN(C(=O)c2n[nH]c3ccccc23)CC1 | 3.1% | i | -1.7% | 1.2% | . | . | .
N#Cc1cccc(-c2cn3c(n2)N(C(=O)COc2ccccc2)CCC3)c1 | -12.2% | i | ? | ? | . | . | .
O=C(N[C@H]1CCN2C(=O)c3cc(/C=C/c4ccc(O)cc4)ccc3NC(=O)[C@H]12)c1cnccn1 | 3.1% | 12.6µM* | ? | -5.5% | 19.6% | 8.4% | -13.0%
CC(C)c1noc(-c2nc(-c3ccc4c(c3)OCO4)no2)n1 | ? | 3.55µM* | ? | -23.5% | 15.7% | 17.0% | 7.85µM*
CCC1=Nc2cc(C(=O)NCc3ccc(F)cc3)ccc2Sc2ccc(C)cc21 | 1.0% | i | ? | ? | . | . | .
